# Assay results: PubChem BioAssay (NCI)
# Values joined by “and” are separate entries in the source; they are usually repeats but may differ in a detail not shown here. Identical values can stand only once. About 79,000 compounds went through this panel and 15% of them were active in at least one assay; those are over-represented in the sample as a whole. Some compounds were tested as several samples or in several runs, with calls that do not always agree. Active and inactive are the calls of the source. Cut-off read from the data, not from the text of the source: active = growth inhibition above about 70%; inactive = the rest.
# Legend:
# [1] = NCI Yeast Anticancer Drug Screen. Data for the rad50EPP+ strain (AID 151);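 note: 0% = growth of vehicle-treated control cultures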; details: S. cerevisiae rad50 mutant strain, stronger effect = higher value
# Procedure, shortened: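 Read-out is yeast growth inhibition relative to vehicle; cells used were the rad50EPP+ strain.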
# [2] = NCI Yeast Anticancer Drug Screen. Data for the mgt1 strain (AID 153); details: S. cerevisiae mgt1 mutant growth inhibition, stronger effect = higher value
# Procedure, shortened: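 Measured: inhibition of mgt1 yeast growth by compound, normalized to vehicle-treated cultures.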
# [3] = NCI Yeast Anticancer Drug Screen. Data for the rad50 strain (AID 155);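 note: 0% = growth of vehicle-only cultures of the same strain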; details: S. cerevisiae rad50 strain growth inhibition, stronger effect = higher value
# Procedure, shortened: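 Genetically altered yeast (DNA repair pathway); compound treatment; growth inhibition vs vehicle ctrl.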
# [4] = NCI Yeast Anticancer Drug Screen. Data for the mec2-1 strain (AID 157); details: S. cerevisiae mec2-1 strain, stronger effect = higher value
# Procedure, shortened: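 Using mec2-1 yeast: add compound, measure growth, express inhibition versus vehicle-treated cultures.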
# [5] = NCI Yeast Anticancer Drug Screen. Data for the rad14 strain (AID 159);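 note: 0% = growth of vehicle-treated control cultures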; details: S. cerevisiae rad14 strain growth inhibition, stronger effect = higher value
# Procedure, shortened: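 Test compounds were applied to a repair-deficient yeast strain. Its growth was then compared with that of cultures given vehicle alone, and inhibition was expressed relative to those controls.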
# [6] = NCI Yeast Anticancer Drug Screen. Data for the sgs1 mgt1 strain (AID 161);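 note: 0% = growth of cultures given vehicle only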; details: S. cerevisiae sgs1 mgt1 strain, stronger effect = higher value
# Procedure, shortened: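 Percent growth inhibition was derived by comparing compound-exposed mutant yeast with vehicle-exposed cultures. The strain carries alterations in DNA damage repair.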
# [7] = NCI Yeast Anticancer Drug Screen. Data for the CLN2oe strain (AID 163);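 note: 0% = growth of vehicle-only control cultures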; details: S. cerevisiae CLN2oe strain, stronger effect = higher value
# Procedure, shortened: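 Whole-cell yeast growth assay. A strain engineered for altered cell-cycle control received compound, and inhibition relative to vehicle-treated cultures was recorded.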
# [8] = NCI Yeast Anticancer Drug Screen. Data for the cln2 rad14 strain (AID 165);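 note: 0% = growth equal to vehicle treated cultures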; details: S. cerevisiae cln2 rad14 strain, stronger effect = higher value
# Procedure, shortened: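 Yeast strain cln2 rad14, bearing defects in cell cycle control and DNA repair, serves as the test system; values reflect growth inhibition compared with vehicle.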
# [9] = NCI Yeast Anticancer Drug Screen. Data for the bub3 strain (AID 167); details: S. cerevisiae bub3 mutant strain, stronger effect = higher value
# Procedure, shortened: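 Yeast carrying a defined mutation is treated with each compound, and growth is compared with that of vehicle-exposed cells to give inhibition.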
# [10] = NCI Yeast Anticancer Drug Screen. Data for the wt2 strain (AID 169);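 note: 0% = growth of vehicle-treated yeast cultures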; details: S. cerevisiae wt2 strain growth inhibition, stronger effect = higher value
# Procedure, shortened: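 Treated yeast vs. vehicle-treated yeast: growth inhibition determined.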
# [11] = NCI Yeast Anticancer Drug Screen. Data for the mlh1 strain (AID 171);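 note: 0% = growth of vehicle-treated control cultures of the same strain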; details: S. cerevisiae mlh1 strain growth inhibition, stronger effect = higher value
# Procedure, shortened: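 A yeast strain with a defined genetic lesion serves as the test organism. Cultures receive compound or vehicle, and growth is measured.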
# [12] = NCI Yeast Anticancer Drug Screen. Data for the sgs1 strain (AID 173);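 note: 0% = growth of vehicle-only control cultures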; details: S. cerevisiae sgs1 mutant, stronger effect = higher value
# Procedure, shortened: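 A genetically defined yeast mutant is incubated with the test compound, and its growth is compared to that of the same strain given vehicle.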
# [13] = NCI Yeast Anticancer Drug Screen. Data for the mlh1 rad18 strain (AID 175); details: S. cerevisiae mlh1 rad18 strain growth inhibition, stronger effect = higher value
# Procedure, shortened: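 Steps: expose repair-defective yeast to compound; measure growth; express inhibition against vehicle-treated controls.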
# [14] = NCI Yeast Anticancer Drug Screen. Data for the rad18 strain (AID 177); details: S. cerevisiae rad18 mutant growth inhibition, stronger effect = higher value
# Procedure, shortened: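 Measured value is growth inhibition of a yeast strain bearing a DNA repair alteration, referenced to vehicle-treated cells.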
# [15] = at 5.0 µM (retest, dose inferred, filed as 0.5)
# [16] = at 50.0 µM (retest, dose inferred, filed as 5.0)
smiles,measurement,setting,value
CN(C)c1ccc(/C=C/c2ccnc3ccc4ccccc4c23)cc1,growth inhibition,[1]; at 1.2 µM,2% (inactive)
same,growth inhibition,[1]; at 3.7 µM,8% (inactive)
same,growth inhibition,[1]; at 11.0 µM,15% (inactive)
same,growth inhibition,[1]; at 33.0 µM,4% (inactive)
same,growth inhibition,[1]; at 100.0 µM,-14% (inactive)
same,growth inhibition,[2]; at 1.2 µM,-3% (inactive)
same,growth inhibition,[2]; at 3.7 µM,-2% (inactive)
same,growth inhibition,[2]; at 11.0 µM,45% (inactive)
same,growth inhibition,[2]; at 33.0 µM,69% (inactive)
same,growth inhibition,[2]; at 100.0 µM,58% (inactive)
same,growth inhibition,[3]; at 1.2 µM,-7% (inactive)
same,growth inhibition,[3]; at 3.7 µM,3% (inactive)
same,growth inhibition,[3]; [15],9% (inactive)
same,growth inhibition,[3]; at 11.0 µM,30% (inactive)
same,growth inhibition,[3]; at 33.0 µM,67% (inactive)
same,growth inhibition,[3]; [16],-7% (inactive)
same,growth inhibition,[3]; at 50.0 µM,69% (inactive)
same,growth inhibition,[3]; at 100.0 µM,70% (active)
same,growth inhibition,[4]; at 1.2 µM,-7% (inactive)
same,growth inhibition,[4]; at 3.7 µM,-7% (inactive)
same,growth inhibition,[4]; [15],-7% (inactive)
same,growth inhibition,[4]; at 11.0 µM,4% (inactive)
same,growth inhibition,[4]; at 33.0 µM,82% (active)
same,growth inhibition,[4]; [16],-18% (inactive)
same,growth inhibition,[4]; at 50.0 µM,27.3% (inactive)
same,growth inhibition,[4]; at 100.0 µM,82% (active)
same,growth inhibition,[5]; at 1.2 µM,-5% (inactive)
same,growth inhibition,[5]; at 3.7 µM,-4% (inactive)
same,growth inhibition,[5]; at 11.0 µM,28% (inactive)
same,growth inhibition,[5]; at 33.0 µM,83% (active)
same,growth inhibition,[5]; at 100.0 µM,80% (active)
same,growth inhibition,[6]; [15],-2% (inactive)
same,growth inhibition,[6]; [16],76% (active)
same,growth inhibition,[6]; at 50.0 µM,91.4% (active)
same,growth inhibition,[7]; at 1.2 µM,-11% (inactive)
same,growth inhibition,[7]; at 3.7 µM,-16% (inactive)
same,growth inhibition,[7]; at 11.0 µM,-15% (inactive)
same,growth inhibition,[7]; at 33.0 µM,2% (inactive)
same,growth inhibition,[7]; at 100.0 µM,55% (inactive)
same,growth inhibition,[8]; [15],-14% (inactive)
same,growth inhibition,[8]; [16],22% (inactive)
same,growth inhibition,[8]; at 50.0 µM,6.65% (inactive)
same,growth inhibition,[9]; at 1.2 µM,-6% (inactive)
same,growth inhibition,[9]; at 3.7 µM,-8% (inactive)
same,growth inhibition,[9]; [15],-4% (inactive)
same,growth inhibition,[9]; at 11.0 µM,6% (inactive)
same,growth inhibition,[9]; at 33.0 µM,83% (active)
same,growth inhibition,[9]; [16],3% (inactive)
same,growth inhibition,[9]; at 50.0 µM,70% (active)
same,growth inhibition,[9]; at 100.0 µM,79% (active)
same,growth inhibition,[10]; at 1.2 µM,-6% (inactive)
same,growth inhibition,[10]; at 3.7 µM,-5% (inactive)
same,growth inhibition,[10]; at 11.0 µM,50% (inactive)
same,growth inhibition,[10]; at 33.0 µM,61% (inactive)
same,growth inhibition,[10]; at 100.0 µM,51% (inactive)
same,growth inhibition,[11]; at 1.2 µM,-8% (inactive)
same,growth inhibition,[11]; at 3.7 µM,0% (inactive)
same,growth inhibition,[11]; at 11.0 µM,45% (inactive)
same,growth inhibition,[11]; at 33.0 µM,67% (inactive)
same,growth inhibition,[11]; at 100.0 µM,68% (inactive)
same,growth inhibition,[12]; at 1.2 µM,-3% (inactive)
same,growth inhibition,[12]; at 3.7 µM,11% (inactive)
same,growth inhibition,[12]; at 11.0 µM,67% (inactive)
same,growth inhibition,[12]; at 33.0 µM,77% (active)
same,growth inhibition,[12]; at 100.0 µM,68% (inactive)
same,growth inhibition,[13]; [15],-3% (inactive)
same,growth inhibition,[13]; [16],37% (inactive)
same,growth inhibition,[13]; at 50.0 µM,72% (active)
same,growth inhibition,[14]; at 1.2 µM,2% (inactive)
same,growth inhibition,[14]; at 3.7 µM,20% (inactive)
same,growth inhibition,[14]; at 11.0 µM,75% (active)
same,growth inhibition,[14]; at 33.0 µM,84% (active)
same,growth inhibition,[14]; at 100.0 µM,75% (active)
COc1nc(N)c(N=CC(OC(C)=O)C(OC(C)=O)C(COC(C)=O)OC(C)=O)c(=O)n1C (stereo not drawn),growth inhibition,[3]; [15],-3% (inactive) and -10% (inactive) and 6% (inactive)
same,growth inhibition,[3]; [16],-9% (inactive) and -4% (inactive) and -19% (inactive)
same,growth inhibition,[4]; [15],24% (inactive) and -10% (inactive) and 7% (inactive)
same,growth inhibition,[4]; [16],3% (inactive) and 1% (inactive) and 5% (inactive)
same,growth inhibition,[6]; [15],8% (inactive) and 6% (inactive) and 29% (inactive)
same,growth inhibition,[6]; [16],13% (inactive) and -2% (inactive) and -3% (inactive)
same,growth inhibition,[8]; [15],-6% (inactive) and 1% (inactive) and 6% (inactive)
same,growth inhibition,[8]; [16],-13% (inactive) and 6% (inactive) and 19% (inactive)
same,growth inhibition,[9]; [15],10% (inactive) and 11% (inactive) and 13% (inactive)
same,growth inhibition,[9]; [16],-7% (inactive) and -8% (inactive) and -4% (inactive)
same,growth inhibition,[13]; [15],-3% (inactive) and -20% (inactive) and -25% (inactive)
same,growth inhibition,[13]; [16],0% (inactive) and -18% (inactive) and -21% (inactive)
Cc1cc(SC#N)ccc1O,growth inhibition,[3]; [15],13% (inactive) and 4% (inactive) and -2% (inactive)
same,growth inhibition,[3]; [16],91% (active)
same,growth inhibition,[3]; at 50.0 µM,92.6% (active) and 86.2% (active) and 91.6% (active)
same,growth inhibition,[4]; [15],-1% (inactive) and -7% (inactive) and -6% (inactive)
same,growth inhibition,[4]; [16],83% (active) and 90% (active) and 62% (inactive)
same,growth inhibition,[4]; at 50.0 µM,90% (active) and 87.1% (active)
same,growth inhibition,[6]; [15],-2% (inactive) and 6% (inactive)
same,growth inhibition,[6]; [16],92% (active) and 77% (active) and 63% (inactive)
same,growth inhibition,[6]; at 50.0 µM,95.2% (active) and 85.7% (active) and 75% (active)
same,growth inhibition,[8]; [15],-1% (inactive) and 26% (inactive) and -3% (inactive)
same,growth inhibition,[8]; [16],64% (inactive) and 91% (active) and 71% (active)
same,growth inhibition,[8]; at 50.0 µM,32.8% (inactive) and 83.2% (active) and 70% (inactive)
same,growth inhibition,[9]; [15],15% (inactive) and 2% (inactive) and 13% (inactive)
same,growth inhibition,[9]; [16],94% (active) and 80% (active)
same,growth inhibition,[9]; at 50.0 µM,91.3% (active) and 88.4% (active) and 95% (active)
same,growth inhibition,[13]; [15],9% (inactive) and -4% (inactive) and 1% (inactive)
same,growth inhibition,[13]; [16],95% (active) and 87% (active)
same,growth inhibition,[13]; at 50.0 µM,96.4% (active) and 86.3% (active) and 95.6% (active)
